Measurements published in PubChem BioAssay AID1159580 (chemical genetic matrix, 2015).
“And” between values parts separate entries of the source, which are not always exact repeats. Identical values can stand only once. The campaign covered roughly 5,500 compounds. About 2,000 (36%) were called active. Roughly 18% stayed inconclusive and do not appear here. No stated cut-off is given here; in the data, active means normalized growth mostly below about 0.91 (no sharp cut-off); inconclusive means no clear call, values can overlap the other calls; inactive means mostly above about 0.92. The list shows a part of the results.

Assay: chemical genetic growth profiling, strain panel (AID 1159580);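 further: tested at 20 µM; growth read once vehicle control cultures reached saturation at 30 °C; 1 = growth at the plate median or of vehicle wells; lower values mean less growth of the strain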
Conditions: S. cerevisiae deletion strains, growth OD

Measured: normalized growth

CCCc1nc2c(C)cc(-c3nc4ccccc4n3C)cc2n1Cc1ccc(-c2ccccc2C(=O)O)cc1
inactive: locus YAL013W, strain DEP1, active compounds read low 1.01 | locus YAL021C, strain ccr4, active compounds read low 1.02 | locus YAL026C, strain drs2, active compounds read low 1 | locus YAL030W, strain snc1, active compounds read low 1.01 | locus YBL061C, strain skt5, active compounds read low 1.01 | locus YBR009C, strain hhf1, active compounds read low 1.01 | locus YBR021W, strain FUR4, active compounds read low 0.992 | locus YBR023C, strain chs3, active compounds read low 1.01 | locus YBR171W, strain sec66, active compounds read low 1.02 | locus YBR229C, strain ROT2, active compounds read low 1 | locus YBR231C, strain swc5, active compounds read low 1.02 | locus YBR279W, strain paf1, active compounds read low 1.01 | locus YCL011C, strain gbp2, active compounds read low 1.01 | locus YCL016C, strain dcc1, active compounds read low 1 | locus YCL029C, strain bik1, active compounds read low 1.01 | locus YCL069W, strain vba3, active compounds read low 1.02 | locus YCR088W, strain abp1, active compounds read low 1.02 | locus YDL005C, strain med2, active compounds read low 1.02 | locus YDL035C, strain GPR1, active compounds read low 0.98 | locus YDL040C, strain nat1, active compounds read low 1.01 | locus YDL074C, strain BRE1, active compounds read low 0.997 | locus YDL101C, strain DUN1, active compounds read low 0.999 | locus YDL134C, strain PPH21, active compounds read low 1 | locus YDL185W, strain tfp1, active compounds read low 1.01 | locus YDL192W, strain arf1, active compounds read low 1.02 | locus YDR001C, strain nth1, active compounds read low 1.02 | locus YDR069C, strain doa4, active compounds read low 1.03 | locus YDR101C, strain arx1, active compounds read low 0.989 | locus YDR137W, strain rgp1, active compounds read low 0.975 | locus YDR150W, strain NUM1, active compounds read low 1.01 | locus YDR159W, strain sac3, active compounds read low 0.978 | locus YDR162C, strain NBP2, active compounds read low 1.01 | locus YDR195W, strain ref2 1.06 | locus YDR297W, strain sur2, active compounds read low 1.01 | locus YDR318W, strain mcm21, active compounds read low 1 | locus YDR334W, strain swr1, active compounds read low 1.02 | locus YDR335W, strain msn5, active compounds read low 1.03 | locus YDR388W, active compounds read low 1.02 | locus YDR392W, strain spt3, active compounds read low 0.829 | locus YDR502C, strain sam2, active compounds read low 1 | locus YEL003W, strain gim4, active compounds read low 1.02 | locus YEL037C, strain rad23, active compounds read low 1.02 | locus YEL061C, strain CIN8 (second series), active compounds read low 1.02 | locus YEL061C, strain CIN8, active compounds read low 1.01 | locus YER015W, strain faa2, active compounds read low 1.01 | locus YER016W, strain bim1, active compounds read low 1.01 | locus YER110C, active compounds read low 1.02 | locus YER111C, strain swi4, active compounds read low 1.01 | locus YER155C, strain BEM2 (second series), active compounds read low 0.926 | locus YER155C, strain BEM2, active compounds read low 1 | locus YER167W, strain BCK2, active compounds read low 0.998 | locus YFR010W, strain ubp6, active compounds read low 1.03 | locus YGL078C, strain dbp3, active compounds read low 1.01 | locus YGL086W, strain mad1, active compounds read low 0.988 | locus YGL167C, strain pmr1, active compounds read low 1.02 | locus YGL173C, strain kem1, active compounds read low 1.01 | locus YGL227W, strain vid30, active compounds read low 1.01 | locus YGL240W, strain doc1, active compounds read low 1.01 | locus YGL248W, strain PDE1, active compounds read low 0.994 | locus YGL253W, strain hxk2, active compounds read low 1.03 | locus YGR078C, strain PAC10, active compounds read low 0.997 | locus YGR135W, strain pre9, active compounds read low 1.04 | locus YGR229C, strain SMI1, active compounds read low 1.01 | locus YGR252W, strain gcn5, active compounds read low 0.994 | locus YHR013C, strain ard1, active compounds read low 1.04 | locus YHR027C, strain rpn1, active compounds read low 1.01 | locus YHR030C, strain SLT2, active compounds read low 1 and 0.973 | locus YHR079C, strain IRE1 (second series), active compounds read low 0.997 | locus YHR079C, strain IRE1, active compounds read low 0.967 | locus YHR094C, strain hxt1, active compounds read low 1.01 | locus YHR129C, strain ARP1, active compounds read low 0.996 | locus YHR142W, strain chs7, active compounds read low 1.03 | locus YHR200W, strain rpn10, active compounds read low 1 | locus YIL066C, strain RNR3, active compounds read low 0.997 | locus YIL073C, strain SPO22, active compounds read low 1.08 | locus YIL125W, strain kgd1, active compounds read low 1 | locus YIR030C, strain dcg1, active compounds read low 1.01 | locus YJL092W, strain hpr5, active compounds read low 1.01 | locus YJL095W, strain BCK1 (second series), active compounds read low 1 | locus YJL095W, strain BCK1, active compounds read low 0.989 and 0.986 | locus YJL115W, strain asf1, active compounds read low 1.01 | locus YJL129C, strain trk1, active compounds read low 0.956 | locus YJL134W, strain LCB3, active compounds read low 1 | locus YJL154C, strain vps35, active compounds read low 1.01 | locus YJL164C, strain tpk1, active compounds read low 1 | locus YJL166W, strain qcr8, active compounds read low 1.01 | locus YJL168C, strain set2, active compounds read low 1 | locus YJL187C, strain SWE1 (second series), active compounds read low 0.995 | locus YJL187C, strain SWE1, active compounds read low 1.01
